Experimental findings from paper PMC7862700, “An all-to-all approach to the identification of sequence-specific readers for epigenetic DNA modifications on cytosine” are described below.

Assay in all cases: DAPPL (digital affinity profiling via proximity ligation, sequencing); 10 mM Tris-HCl pH 7.5, 50 mM NaCl, 1 mM DTT, 4% glycerol, room temperature, 30 min; GST-TFs on glutathione beads, 16-mer random dsDNA library, 0.1% formaldehyde crosslink after washing; high values mean tight binding
What all share (conditions): protein: recombinant; tags: N-terminal GST; dsDNA, one strand shown

The target of one experiment is T1, ETV2 (Homo sapiens, UniProt O00321 1-342).
T1 sequence: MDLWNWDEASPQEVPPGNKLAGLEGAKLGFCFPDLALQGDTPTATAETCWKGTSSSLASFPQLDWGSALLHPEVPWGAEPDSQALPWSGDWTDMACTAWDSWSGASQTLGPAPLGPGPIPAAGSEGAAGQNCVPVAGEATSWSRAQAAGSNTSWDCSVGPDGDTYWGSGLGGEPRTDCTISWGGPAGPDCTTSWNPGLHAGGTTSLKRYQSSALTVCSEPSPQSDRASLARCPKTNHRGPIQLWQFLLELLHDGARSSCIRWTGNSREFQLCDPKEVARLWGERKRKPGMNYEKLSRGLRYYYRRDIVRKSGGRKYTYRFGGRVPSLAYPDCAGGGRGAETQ
In outline: (§1)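 GST fusions of human transcription factors were expressed in yeast and captured with glutathione beads. Once given DNA barcodes and pooled alongside a tag-only sample, they were incubated for 30 min at room temperature with 200 nmole of a random double-stranded 16-mer DNA library in Tris/NaCl/DTT/glycerol buffer, then washed, crosslinked (0.1% formaldehyde), proximity-ligated, PCR-amplified and sequenced on an Illumina NextSeq500. The binding signal of each hexamer is its read frequency for a factor divided by its frequency for the tag-only sample.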

The target of the next experiment is T2, ELF3 (Homo sapiens, UniProt P78545 1-371).
T2 sequence: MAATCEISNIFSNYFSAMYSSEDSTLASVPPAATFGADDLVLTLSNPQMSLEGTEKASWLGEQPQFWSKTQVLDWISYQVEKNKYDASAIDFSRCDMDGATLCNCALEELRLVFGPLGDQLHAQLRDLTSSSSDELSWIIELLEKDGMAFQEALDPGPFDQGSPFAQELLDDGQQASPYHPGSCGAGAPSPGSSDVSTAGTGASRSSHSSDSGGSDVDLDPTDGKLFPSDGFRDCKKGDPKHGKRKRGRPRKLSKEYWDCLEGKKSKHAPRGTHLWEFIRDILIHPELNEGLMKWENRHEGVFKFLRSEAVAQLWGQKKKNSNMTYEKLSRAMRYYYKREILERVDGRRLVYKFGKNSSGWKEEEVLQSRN
In outline: as §1

Another experiment concerns the target ETV1 (Homo sapiens, UniProt P50549 1-477). In outline: as §1
In the next experiment the target is T3, ERF (Homo sapiens, UniProt P50548 1-548).
T3 sequence: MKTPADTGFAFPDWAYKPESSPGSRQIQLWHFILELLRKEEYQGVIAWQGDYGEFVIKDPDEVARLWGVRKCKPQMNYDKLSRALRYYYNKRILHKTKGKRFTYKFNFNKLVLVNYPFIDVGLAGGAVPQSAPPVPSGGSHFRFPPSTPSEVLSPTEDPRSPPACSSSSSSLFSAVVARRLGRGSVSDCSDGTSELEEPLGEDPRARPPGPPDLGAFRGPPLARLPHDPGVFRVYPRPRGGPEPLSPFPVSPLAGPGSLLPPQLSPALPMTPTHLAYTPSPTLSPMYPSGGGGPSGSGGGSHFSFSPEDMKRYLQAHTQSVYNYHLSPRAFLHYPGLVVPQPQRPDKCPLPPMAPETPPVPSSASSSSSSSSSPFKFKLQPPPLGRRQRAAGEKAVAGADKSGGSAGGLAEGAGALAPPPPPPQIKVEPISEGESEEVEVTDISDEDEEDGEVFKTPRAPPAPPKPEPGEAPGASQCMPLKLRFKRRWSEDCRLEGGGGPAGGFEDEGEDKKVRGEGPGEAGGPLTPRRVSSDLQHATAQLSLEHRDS
In outline:
as §1

In the next experiment the target is T4, ETV3L (Homo sapiens, UniProt Q6ZN32 1-361).
T4 sequence: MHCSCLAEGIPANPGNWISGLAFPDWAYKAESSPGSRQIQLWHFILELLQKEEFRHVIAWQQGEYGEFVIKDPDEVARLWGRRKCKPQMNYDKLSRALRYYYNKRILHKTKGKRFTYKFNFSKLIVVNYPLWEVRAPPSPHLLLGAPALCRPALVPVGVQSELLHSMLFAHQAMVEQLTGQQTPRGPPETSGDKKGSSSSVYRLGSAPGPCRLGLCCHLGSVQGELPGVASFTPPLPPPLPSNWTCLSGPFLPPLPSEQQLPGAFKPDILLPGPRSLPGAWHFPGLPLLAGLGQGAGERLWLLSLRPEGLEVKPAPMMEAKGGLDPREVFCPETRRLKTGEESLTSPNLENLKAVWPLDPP
A digest of the protocol:
as §1

The next experiment deals with T5, ETS2 (Homo sapiens, UniProt P15036 1-469).
T5 sequence: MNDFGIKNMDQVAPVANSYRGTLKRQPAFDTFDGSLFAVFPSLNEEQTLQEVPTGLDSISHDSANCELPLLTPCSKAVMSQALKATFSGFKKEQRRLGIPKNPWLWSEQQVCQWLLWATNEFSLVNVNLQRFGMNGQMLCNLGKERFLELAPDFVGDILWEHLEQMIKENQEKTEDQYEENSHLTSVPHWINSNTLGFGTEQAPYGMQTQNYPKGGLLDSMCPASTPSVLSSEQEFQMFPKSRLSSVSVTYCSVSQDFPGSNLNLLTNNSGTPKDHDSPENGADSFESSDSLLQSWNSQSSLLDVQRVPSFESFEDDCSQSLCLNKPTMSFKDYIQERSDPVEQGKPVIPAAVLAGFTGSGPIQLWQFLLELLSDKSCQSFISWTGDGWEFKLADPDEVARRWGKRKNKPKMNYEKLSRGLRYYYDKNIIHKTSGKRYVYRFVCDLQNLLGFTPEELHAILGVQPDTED
A digest of the protocol:
as §1

Another experiment deals with T6, SPDEF (Homo sapiens, UniProt O95238 1-335).
T6 sequence: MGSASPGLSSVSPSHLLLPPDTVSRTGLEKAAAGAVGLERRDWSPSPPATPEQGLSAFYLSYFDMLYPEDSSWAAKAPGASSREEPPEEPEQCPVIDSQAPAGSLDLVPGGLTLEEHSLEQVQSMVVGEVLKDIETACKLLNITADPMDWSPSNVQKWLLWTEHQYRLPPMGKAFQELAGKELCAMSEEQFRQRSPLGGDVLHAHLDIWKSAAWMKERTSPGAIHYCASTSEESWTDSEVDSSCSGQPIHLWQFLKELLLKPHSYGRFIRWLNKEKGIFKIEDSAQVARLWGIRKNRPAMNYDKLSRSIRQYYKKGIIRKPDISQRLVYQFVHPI
A digest of the protocol:
as §1

The target of another experiment is T7, ETV7 (Homo sapiens, UniProt Q9Y603 1-341).
T7 sequence: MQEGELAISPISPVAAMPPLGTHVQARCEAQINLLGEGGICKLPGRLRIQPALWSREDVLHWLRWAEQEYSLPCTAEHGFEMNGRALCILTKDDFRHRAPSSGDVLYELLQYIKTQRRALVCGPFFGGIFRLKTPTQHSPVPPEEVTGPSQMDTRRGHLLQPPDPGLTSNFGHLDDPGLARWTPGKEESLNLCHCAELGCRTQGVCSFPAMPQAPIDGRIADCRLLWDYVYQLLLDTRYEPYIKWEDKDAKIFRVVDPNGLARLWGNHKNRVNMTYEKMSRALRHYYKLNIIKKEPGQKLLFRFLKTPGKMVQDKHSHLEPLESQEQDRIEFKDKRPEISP
A digest of the protocol:
as §1

In another experiment the target is T8, ETV3 (Homo sapiens, UniProt P41162-2 1-143).
T8 sequence: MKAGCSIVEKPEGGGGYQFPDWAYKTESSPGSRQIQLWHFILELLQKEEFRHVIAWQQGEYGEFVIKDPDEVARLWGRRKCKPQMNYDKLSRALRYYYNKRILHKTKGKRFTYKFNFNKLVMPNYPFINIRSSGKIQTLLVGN
In outline:
as §1

Another experiment has as its target ETV6 (Homo sapiens, UniProt P41212 1-452). In outline: as §1

Chain of ETV6 (P41212 whole entry): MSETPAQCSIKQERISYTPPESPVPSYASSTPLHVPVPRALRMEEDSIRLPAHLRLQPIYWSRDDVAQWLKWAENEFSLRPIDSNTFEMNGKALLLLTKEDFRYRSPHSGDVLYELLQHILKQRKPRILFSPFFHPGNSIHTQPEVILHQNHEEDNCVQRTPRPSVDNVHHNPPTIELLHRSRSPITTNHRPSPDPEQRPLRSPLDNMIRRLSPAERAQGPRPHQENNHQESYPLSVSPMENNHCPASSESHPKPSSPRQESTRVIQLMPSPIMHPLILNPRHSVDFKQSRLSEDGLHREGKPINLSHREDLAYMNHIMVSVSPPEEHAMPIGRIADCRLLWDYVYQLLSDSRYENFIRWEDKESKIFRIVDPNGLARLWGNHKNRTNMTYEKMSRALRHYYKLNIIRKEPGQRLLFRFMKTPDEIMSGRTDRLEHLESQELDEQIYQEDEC
Chain of ETV1 (P50549 whole entry): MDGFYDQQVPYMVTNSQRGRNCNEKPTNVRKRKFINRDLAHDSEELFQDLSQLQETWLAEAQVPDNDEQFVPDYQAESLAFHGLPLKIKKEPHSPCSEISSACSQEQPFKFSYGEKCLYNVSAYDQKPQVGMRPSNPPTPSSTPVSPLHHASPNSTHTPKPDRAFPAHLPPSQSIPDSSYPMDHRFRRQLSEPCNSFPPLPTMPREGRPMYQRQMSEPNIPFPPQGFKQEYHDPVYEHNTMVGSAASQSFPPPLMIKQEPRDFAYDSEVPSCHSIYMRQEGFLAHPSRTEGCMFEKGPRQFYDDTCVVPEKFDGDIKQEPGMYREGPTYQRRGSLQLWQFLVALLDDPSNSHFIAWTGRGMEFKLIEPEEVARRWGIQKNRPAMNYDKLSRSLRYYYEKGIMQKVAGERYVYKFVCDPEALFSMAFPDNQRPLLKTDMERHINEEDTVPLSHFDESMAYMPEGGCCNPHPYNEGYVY

On to CATGCA, for which the binding signal was 1.12 fold enrichment (6-mer frequency, TF over GST control) with ETV2; 1.16 fold enrichment (6-mer frequency, TF over GST control) with ELF3; 1.11 fold enrichment (6-mer frequency, TF over GST control) with ETV1; 1.09 fold enrichment (6-mer frequency, TF over GST control) in the experiment with ERF; 1.16 fold enrichment (6-mer frequency, TF over GST control) in the experiment with ETV3L; 1.06 fold enrichment (6-mer frequency, TF over GST control) with ETS2. In addition, the binding signal in the experiment with SPDEF was 1.13 fold enrichment (6-mer frequency, TF over GST control); with ETV7, 1.03 fold enrichment (6-mer frequency, TF over GST control); with ETV3, 1.05 fold enrichment (6-mer frequency, TF over GST control); with ETV6, 1.18 fold enrichment (6-mer frequency, TF over GST control).
